Screen size: about 5,500 compounds; about 2,000 (36%) were called active. About 18% were inconclusive and are not listed. Rule as the data show it: active = normalized growth mostly below about 0.91 (no sharp cut-off); inconclusive = no clear call, values can overlap the other calls; inactive = mostly above about 0.92. This is one part of the list.
Assay: chemical genetic growth profiling, strain panel (AID 1159580);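 also: tested at 20 µM; growth read once vehicle control cultures reached saturation at 30 °C; 1 = growth at the plate median or of vehicle wells; lower values mean less growth of the strain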
Conditions: growth OD

Measured: normalized growth

O=C(CCCN1CC=C(n2c(=O)[nH]c3ccccc32)CC1)c1ccc(F)cc1
inactive: S. cerevisiae deletion strains, locus YJR075W, strain HOC1, stronger effect = lower value 0.98 | S. cerevisiae deletion strains, locus YKL009W, strain mrt4, stronger effect = lower value 0.939 | S. cerevisiae deletion strains, locus YKL068W, stronger effect = lower value 0.989 | S. cerevisiae deletion strains, locus YKL085W, strain MDH1 (second series), stronger effect = lower value 0.994 | S. cerevisiae deletion strains, locus YKL085W, strain MDH1, stronger effect = lower value 0.994 | S. cerevisiae deletion strains, locus YKL160W, strain elf1, stronger effect = lower value 0.977 | S. cerevisiae deletion strains, locus YKL190W, strain CNB1, stronger effect = lower value 0.99 | S. cerevisiae deletion strains, locus YKR001C, strain vps1, stronger effect = lower value 0.981 | S. cerevisiae deletion strains, locus YKR026C, strain gcn3, stronger effect = lower value 0.948 | S. cerevisiae deletion strains, locus YKR091W, strain srl3, stronger effect = lower value 0.967 | S. cerevisiae deletion strains, locus YLL001W, strain dnm1, stronger effect = lower value 0.957 | S. cerevisiae deletion strains, locus YLL026W, stronger effect = lower value 0.968 | S. cerevisiae deletion strains, locus YLL041C, strain sdh2, stronger effect = lower value 0.988 | S. cerevisiae deletion strains, locus YLR027C, strain aat2, stronger effect = lower value 0.979 | S. cerevisiae deletion strains, locus YLR039C, strain RIC1, stronger effect = lower value 0.969 | S. cerevisiae deletion strains, locus YLR058C, strain SHM2, stronger effect = lower value 0.967 | S. cerevisiae deletion strains, locus YLR102C, strain apc9, stronger effect = lower value 0.989 | S. cerevisiae deletion strains, locus YLR113W, strain HOG1, stronger effect = lower value 0.971 | S. cerevisiae deletion strains, locus YLR221C, strain rsa3, stronger effect = lower value 0.976 | S. cerevisiae deletion strains, locus YLR258W, strain gsy2, stronger effect = lower value 0.987 | S. cerevisiae deletion strains, locus YLR262C, strain YPT6 (second series), stronger effect = lower value 0.954 | S. cerevisiae deletion strains, locus YLR262C, strain YPT6, stronger effect = lower value 0.942 | S. cerevisiae deletion strains, locus YLR268W, strain sec22, stronger effect = lower value 1.05 | S. cerevisiae deletion strains, locus YLR320W, strain mms22, stronger effect = lower value 0.986 | S. cerevisiae deletion strains, locus YLR330W, strain CHS5, stronger effect = lower value 0.986 | S. cerevisiae deletion strains, locus YLR342W, strain FKS1 (second series), stronger effect = lower value 0.944 | S. cerevisiae deletion strains, locus YLR342W, strain FKS1, stronger effect = lower value 0.974 | S. cerevisiae deletion strains, locus YLR357W, strain rsc2, stronger effect = lower value 0.951 | S. cerevisiae deletion strains, locus YLR370C, strain arc18, stronger effect = lower value 0.972 | S. cerevisiae deletion strains, locus YLR371W, strain rom2, stronger effect = lower value 0.949 | S. cerevisiae deletion strains, locus YLR384C, strain iki3, stronger effect = lower value 0.961 | S. cerevisiae deletion strains, locus YLR418C, strain cdc73, stronger effect = lower value 0.968 | S. cerevisiae deletion strains, locus YML016C, strain PPZ1, stronger effect = lower value 0.987 | S. cerevisiae deletion strains, locus YML032C, strain rad52, stronger effect = lower value 0.993 | S. cerevisiae deletion strains, locus YML120C, strain ndi1, stronger effect = lower value 1 | S. cerevisiae deletion strains, locus YML124C, strain tub3, stronger effect = lower value 0.975 | S. cerevisiae deletion strains, locus YMR058W, strain fet3, stronger effect = lower value 0.99 | S. cerevisiae deletion strains, locus YMR078C, strain ctf18, stronger effect = lower value 0.979 | S. cerevisiae deletion strains, locus YMR125W, strain sto1, stronger effect = lower value 0.944 | S. cerevisiae deletion strains, locus YMR129W, stronger effect = lower value 0.987 | S. cerevisiae deletion strains, locus YMR205C, strain PFK2, stronger effect = lower value 0.951 | S. cerevisiae deletion strains, locus YMR223W, strain ubp8, stronger effect = lower value 0.955 | S. cerevisiae deletion strains, locus YMR231W, strain pep5, stronger effect = lower value 0.979 | S. cerevisiae deletion strains, locus YMR263W, strain SAP30, stronger effect = lower value 0.987 | S. cerevisiae deletion strains, locus YMR307W, strain GAS1, stronger effect = lower value 0.974 | S. cerevisiae deletion strains, locus YNL067W, strain RPL9B, stronger effect = lower value 0.999 | S. cerevisiae deletion strains, locus YNL071W, strain lat1, stronger effect = lower value 0.982 | S. cerevisiae deletion strains, locus YNL128W, strain TEP1, stronger effect = lower value 0.98 | S. cerevisiae deletion strains, locus YNL153C, strain GIM3, stronger effect = lower value 0.985 | S. cerevisiae deletion strains, locus YNL183C, strain NPR1, stronger effect = lower value 0.925 | S. cerevisiae deletion strains, locus YNL209W, strain ssb2, stronger effect = lower value 0.975 | S. cerevisiae deletion strains, locus YNL233W, strain BNI4, stronger effect = lower value 0.992 | S. cerevisiae deletion strains, locus YNL248C, strain rpa49, stronger effect = lower value 0.981 | S. cerevisiae deletion strains, locus YNL250W, strain rad50, stronger effect = lower value 0.971 | S. cerevisiae deletion strains, locus YNL271C, strain bni1, stronger effect = lower value 0.995 | S. cerevisiae deletion strains, locus YNL298W, strain CLA4, stronger effect = lower value 0.982 | S. cerevisiae deletion strains, locus YNL307C, strain MCK1, stronger effect = lower value 0.968 | S. cerevisiae deletion strains, locus YNL322C, strain KRE1 (second series), stronger effect = lower value 0.984 | S. cerevisiae deletion strains, locus YNL322C, strain KRE1, stronger effect = lower value 0.987 | S. cerevisiae deletion strains, locus YNR049C, strain mso1, stronger effect = lower value 0.972 | S. cerevisiae deletion strains, locus YNR052C, strain pop2, stronger effect = lower value 0.992 | S. cerevisiae deletion strains, locus YOL006C, strain TOP1, stronger effect = lower value 0.996 | S. cerevisiae deletion strains, locus YOL012C, strain htz1 0.899 | S. cerevisiae deletion strains, locus YOL147C, strain pex11, stronger effect = lower value 0.991 | S. cerevisiae deletion strains, locus YOR001W, strain rrp6, stronger effect = lower value 0.955 | S. cerevisiae deletion strains, locus YOR061W, strain CKA2, stronger effect = lower value 0.97 | S. cerevisiae deletion strains, locus YOR070C, strain gyp1, stronger effect = lower value 0.99 | S. cerevisiae deletion strains, locus YOR080W, strain dia2, stronger effect = lower value 0.963 | S. cerevisiae deletion strains, locus YOR083W, strain WHI5, stronger effect = lower value 0.978 | S. cerevisiae deletion strains, locus YOR106W, strain vam3, stronger effect = lower value 0.933 | S. cerevisiae deletion strains, locus YOR136W, strain idh2, stronger effect = lower value 0.983 | S. cerevisiae deletion strains, locus YOR144C, strain elg1, stronger effect = lower value 0.988 | S. cerevisiae deletion strains, locus YOR184W, strain ser1, stronger effect = lower value 0.967 | S. cerevisiae deletion strains, locus YOR231W, strain MKK1, stronger effect = lower value 0.992 | S. cerevisiae deletion strains, locus YOR265W, strain rbl2, stronger effect = lower value 0.981 | S. cerevisiae deletion strains, locus YOR270C, strain vph1, stronger effect = lower value 0.956 | S. cerevisiae deletion strains, locus YOR290C, strain snf2, stronger effect = lower value 0.98 | S. cerevisiae deletion strains, locus YOR316C, strain cot1, stronger effect = lower value 0.98 | S. cerevisiae deletion strains, locus YPL051W, strain arl3, stronger effect = lower value 0.98 | S. cerevisiae deletion strains, locus YPL055C, strain LGE1, stronger effect = lower value 0.955 | S. cerevisiae deletion strains, locus YPL078C, strain atp4, stronger effect = lower value 0.949 | S. cerevisiae deletion strains, locus YPL106C, strain sse1, stronger effect = lower value 0.967 | S. cerevisiae deletion strains, locus YPL240C, strain hsp82, stronger effect = lower value 0.979 | S. cerevisiae deletion strains, locus YPL241C, strain CIN2, stronger effect = lower value 0.992 | S. cerevisiae deletion strains, locus YPL256C, strain CLN2, stronger effect = lower value 0.991 | S. cerevisiae deletion strains, locus YPR119W, strain clb2, stronger effect = lower value 0.989 | S. cerevisiae deletion strains, locus YPR141C, strain kar3, stronger effect = lower value 0.973 | S. cerevisiae deletion strains, locus YPR163C, strain tif3, stronger effect = lower value 0.989 | S. cerevisiae deletion strains, locus YPR167C, strain met16, stronger effect = lower value 0.991 | S. cerevisiae deletion strains, strain wtn01, stronger effect = lower value 0.991 | S. cerevisiae strains, strain wild type, stronger effect = lower value 0.979
